Assay outcomes (PubChem)
Hits are enriched below; roughly 7.1% of the tested compounds scored in any of these assays.
ATXN2 expr inh – ATXN2 expression inhibition | Potency, µM (series often up to 57 µM), without a hit: at the top dose activity change, negative = inhibition, actives largely listed as inhibitors | HEK-293 ATXN2-luciferase reporter, luminescence, 24 h | 0.72% of 360,000 active | AID 1745845; note: potency is the fitted concentration of half-maximal effect; % is set by controls: 0 for no effect and ±100 for the full control effect; nearly all actives have a fitted effect of over 55% in size
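ATXN2-luciferase reporter cells (luciferase flanked by upstream and downstream ATXN2 gene portions) were treated 24 h at 37 °C with compounds at up to 57 uM. SteadyGlo luminescence gave expression; GF-AFC fluorescence gave viability.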
PINK1 modulator – modulators of PINK1 expression. 0.2% of 410,000 active. Potency, µM (doses to about 76.6 µM), inactives show at the top dose activation (PINK1 increase), hits mostly activators. PINK1 immunofluorescence, high-content cytometry, 24 h; active = well fitted activation curve with a large enough effect; inconclusive = small, poorly fitted or top-dose-only effect; cell line not stated here; note: potency is the fitted concentration of half-maximal effect; % of control where 0% means no effect; nearly all actives have a fitted effect of over 65% in size
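Decision-based qHTS: stable cells, 24 h exposure to five compound concentrations, CCCP as control. Fixed cells stained for PINK1 plus nuclear, mitochondrial and cell markers, cytometer read.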
IL-1B inflam inh – inflammasome signaling inhibition, IL-1 beta readout. AID 743279. activity change, % at 57.5 µM. 4.7% of 360,000 active. THP-1 LPS/ATP IL-1B secretion, AlphaLISA, 16 h; stronger effect = lower value; in the data active = activity change below about -50%; inconclusive = mostly about -30% to -49%; note: % is set by controls: 0 for no effect and ±100 for the full control effect
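Secreted IL-1B measured by AlphaLISA bead assay after 16 h compound exposure of THP-1 cells; compounds (final up to 57.5 uM) added 1 h before LPS (250 ng/mL) and ATP (1.25 mM) stimulation; lower signal means less secretion.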
ATXN viability – viability counter-screen for ATXN expression inhibitors; AID 651635; Potency, µM (top dose mostly 56.7 µM), most hits filed as cytotoxic; 0.49% of 400,000 active; S2 cells (HEK-293 line with an ATXN2-luciferase reporter) viability, CellTiter-Fluor protease fluorescence, 24 h; note: potency is the fitted concentration of half-maximal effect; nearly all actives have a fitted effect of over 40% in size
MCF10A rerep – DNA re-replication induction in MCF 10a cells. 2.9% of 350,000 active. Potency, µM (titrated, usually from 46.1 µM), without a hit: at the top dose activity, positive = re-replication, hits mostly activators. MCF 10A DNA re-replication, Hoechst nuclear intensity, 48 h; note: potency is the fitted concentration of half-maximal effect; % of control where 0% means no effect; nearly all actives have a fitted effect of over 50% in size
SW480 rereplic – inducers of DNA re-replication in SW480 colon cancer cells; SW480 DNA re-replication, Hoechst DNA content imaging, 48 h; Potency, µM (top dose mostly 46.1 µM), for inactives: top-dose re-replication activation, hits mostly activators; 1.8% of 340,000 active; AID 624297; note: potency is the fitted concentration of half-maximal effect; % of control where 0% means no effect; nearly all actives have a fitted effect of over 55% in size
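Hoechst fluorescence of nuclei (405 nm excitation, 500-530 nm emission) measured by plate-scanning imager after 48 hr compound exposure at 37 C; re-replication scored as increased number of nuclei with elevated intensity.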
* = called active by the depositor; i = inactive; ? = inconclusive; nt = not tested or not shown; ! = not active in a repeat; [ ] = another dose, or the depositor's remark. Unless noted, calls come from the whole dose curve; as a rule, active = well fitted curve in the direction sought with a large enough effect; inconclusive = small, poorly fitted or top-dose-only effect, or another doubt; inactive = no such curve, though single readings can be large; an effect the other way counts as inactive or inconclusive.

SMILES | ATXN2 expr inh | PINK1 modulator | IL-1B inflam inh | ATXN viability | MCF10A rerep | SW480 rereplic
CCOc1cc(/C=N\Nc2ccc([N+](=O)[O-])cc2)ccc1OCC(=O)Nc1ccc(C)c(C)c1 | -21% | ? | 87 | i | 16µM* | ?
COc1ccc(/C=N/NC(=O)CCn2cnc3ccccc32)cc1 | 10% | 2% | nt | i | -1% | ?
NS(=O)(=O)c1ccc(NC(=O)c2ccc3c(c2)CCCC3)cc1 | nt | 40µM* | 20 | i | 0% | 5%
COc1ccc(CCNC(=O)CCc2cn(Cc3ccc(C)cc3)c3ccccc23)c(OC)c1OC | nt | 0% | nt | nt | nt | nt
Cc1nc2c(sc(=S)n2Cc2ccco2)c(=O)n1CC(=O)Nc1ccc(F)cc1 | nt | 8% | -9 | nt | -1% | -9%
COc1ccc(S(=O)(=O)Nc2ccc(O)c3ccccc23)cc1 | ? | 1% | 13 | 20µM* | ? | ?
O=C(N/N=C/C=C/c1ccccc1)c1ccncc1 | 9% | 0% | 2 | i | -5% | -5%
O=C(COc1ccccc1)Nc1cccc(-c2nc3cc4ccccc4cc3[nH]2)c1 | -20% | -4%[38.3 µM] | -85* | ? | 15µM* | ?
O=C(Cc1ccccc1)Nc1ccc2[nH]ncc2c1 | 10% | 1% | -58* | i | -3% | -11%
COc1cc2c(cc1OC)/C(=C/C(=O)c1ccc(OC)c([N+](=O)[O-])c1)NCC2 | ? | 15% | ? | i | -2% | 2%
Cc1ccc(C)c2nc(SCC(=O)Nc3ccc4c(c3)OCO4)c(C#N)cc12 | nt | 0% | -2 | i | -1% | -6%
N#C/C(=N\Nc1ccc(Cl)cc1)C(N)=S | ? | ? | -81* | ? | ? | 18%
NNc1ncnc2scc(-c3ccc(Cl)cc3)c12 | 16µM* | ? | 55 | i | ? | -4%
Cc1ccc(C(=O)C=CC=Cc2ccccc2)cc1 | nt | 2% | ? | i | nt | nt
CN(C(=O)CSCC(=O)Nc1ccc(Cl)cc1)C1CCCCC1 | -27% | 3% | -53* | i | -2% | -13%
Cc1cc(-c2ccc(/C=N/n3cnnc3)o2)c(C)c([N+](=O)[O-])c1 | 1% | -1% | -71* | i | 1% | -12%
C=CCn1c(=O)/c(=C/c2ccc(Cl)cc2)s/c1=C(\C#N)c1nnc2n1CCCCC2 | ? | -4% | -79* | ? | ? | 21%
O=C(Nc1cc(Cl)cc(Cl)c1)c1coc(=O)c(Br)c1 | 5% | 1% | nt | i | ? | ?
COc1ccc(CNCCSc2nnnn2-c2ccccc2)cc1 | 2% | 0% | nt | i | nt | nt
CCN(CC)CCCOc1cc2nc(N3CCCN(C)CC3)nc(NC3CCN(C)CC3)c2cc1OC | nt | 0% | nt | nt | nt | nt
CCc1cccc(NC(=O)CN2C(=O)COc3ccc(S(=O)(=O)Nc4ccccc4)cc32)c1 | -10% | 0% | nt | ? | nt | nt
O=C1CCc2cc(S(=O)(=O)NC(C(=O)Nc3ccc(F)cc3)c3ccccc3)ccc2N1 (stereo unspecified) | 4% | 1% | nt | i | nt | nt
O=C(Cn1nc(CNc2ccc(Cl)cc2)[n+]2c1CCCCC2)c1ccc(Br)cc1 | -6% | 6% | -52* | i | 24% | -5%
NC1=NC(c2ccc(Br)cc2)n2c(nc3ccccc32)N1 (stereo unspecified) | ? | 0% | -81*! | ? | -2% | -1%
CCOc1ccccc1NC(=O)C1CCN(S(=O)(=O)c2ccc3c(c2)CCCN3C(C)=O)CC1 | 9% | 1% | nt | i | nt | nt
SMILES | ATXN2 expr inh | PINK1 modulator | IL-1B inflam inh | ATXN viability | MCF10A rerep | SW480 rereplic
CC(CC(c1ccccc1)c1ccccc1)NC(C)(C)C (stereo unspecified) | nt | nt | nt | i | nt | nt
Cc1ccc2c(c1)nnn2C1CCN(CC(=O)NCCc2ccccc2)CC1 | -16% | 0%[38.3 µM] | -68* | i | 27% | ?
CCOc1ccc(CCNc2ncnc3onc(C)c23)cc1OCC | -22% | 4% | nt | i | nt | nt
COc1cc(-c2nc(-c3ccccc3)c(-c3ccc(F)cc3)[nH]2)cc2c1OCO2 | 5% | 13% | -3 | i | ? | 15%
CCOC(=O)/C=C/C(=O)Nc1ccc(-c2nnc3n2CCCCC3)cc1 | 7% | 2% | ? | i | ? | 26%
COc1cccc(NC(=O)c2c(N3CCCC3=O)c3cc(C)ccc3n2C)c1 | -27% | 0% | nt | ? | nt | nt
CCCOc1ccc(-c2nc(C#N)c(N3CCN(CC)CC3)o2)cc1 | 0% | -1% | -60* | i | ? | -1%
O=C(COC(=O)c1cc(S(=O)(=O)N2CCOCC2)c(Cl)cc1Cl)NCc1ccco1 | 1% | 3% | -80* | i | ? | -12%
CCCCOCCCNC(=O)C[C@@H]1C[C@@]2(C(=O)OC)CCCCC=C2N(Cc2ccc(Cl)cc2Cl)C1=O | ? | 7% | -59* | nt | nt | nt
CCN(CC)c1ccc(/C=c2\sc3nc4ccccc4n3c2=O)c(O)c1 | -25% | -1% | -17 | nt | 2.6µM* | 15µM*
CCn1c(SCC(=O)N/N=C/C=C/c2ccco2)nc2ccccc21 | 7% | 2% | 0 | i | 21µM* | 16µM*
Cc1ccc(NC(=S)N2CCC(c3nc4ccccc4s3)CC2)cc1C | -11% | 0%[38.3 µM] | -65* | i | -2% | -5%
CN1OC[C@@H]2CN(Cc3ccc(Cl)cc3)[C@H](c3cccc(Br)c3)C[C@@H]21 | -22% | 2% | -4 | ? | ? | -37%
CC(=O)c1cccc(NC(=S)NCCc2ccc(Cl)cc2)c1 | -5% | 11% | -92* | i | 14% | 0%
Cc1ccc2nc(-c3ccc(NS(=O)(=O)c4ccc(F)c(F)c4)cc3)sc2c1 | 93% | ? | -51* | i | 10µM* | ?
N#Cc1c(NC(=O)c2cnccn2)sc2c1CCCC2 | 0% | -1% | -7 | i | ? | 5.8µM*
COc1ccc(CC(=O)Nc2nc3ccc(F)cc3s2)cc1S(=O)(=O)N1CCOCC1 | -2% | 2% | -59* | i | 29% | -7%[9.22 µM]
O=C(NCCc1ccccc1)c1coc(=O)c(Br)c1 | 9% | 10% | -99* | ? | ? | 10µM*
